Data on one sequence can be found in publication PMC7862700, “An all-to-all approach to the identification of sequence-specific readers for epigenetic DNA modifications on cytosine”.

Common to all, as to assay: DAPPL (digital affinity profiling via proximity ligation, sequencing); 10 mM Tris-HCl pH 7.5, 50 mM NaCl, 1 mM DTT, 4% glycerol, room temperature, 30 min; GST-TFs on glutathione beads, 16-mer random dsDNA library, 0.1% formaldehyde crosslink after washing; high values mean tight binding
One experiment has as its target T1, FEV (Homo sapiens, UniProt Q99581 1-238).
T1 sequence: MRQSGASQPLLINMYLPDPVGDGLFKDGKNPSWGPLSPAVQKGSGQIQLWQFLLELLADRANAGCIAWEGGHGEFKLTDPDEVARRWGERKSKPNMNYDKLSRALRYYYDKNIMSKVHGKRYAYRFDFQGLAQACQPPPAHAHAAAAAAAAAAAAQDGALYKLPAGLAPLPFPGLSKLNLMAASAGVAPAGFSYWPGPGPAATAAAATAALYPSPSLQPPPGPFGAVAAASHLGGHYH
Conditions: protein: recombinant; tags: N-terminal GST; dsDNA, one strand shown. In outline:
(§1)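 Binding signal is each hexamer's read frequency for a factor divided by its frequency in the tag-only sample. The factors were GST-fused human transcription factors from yeast, captured on glutathione beads, DNA-barcoded and pooled with that sample. Pools were incubated with 200 nmole of a random double-stranded 16-mer DNA library in Tris/NaCl/DTT/glycerol buffer at room temperature for 30 min, then washed, crosslinked with 0.1% formaldehyde, proximity-ligated with BsaI/T4 ligase (1 h, 37 °C), PCR-amplified and sequenced on an Illumina NextSeq500.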

For the next experiment, the target named is ETV5 (Homo sapiens, UniProt P41161 1-510). As to conditions: protein: recombinant; tags: N-terminal GST; dsDNA, one strand shown. The method in brief:
as §1

The target of another experiment is HSF1 (Homo sapiens, UniProt Q00613 1-529). Conditions: protein: recombinant; tags: N-terminal GST; chain copies: 3; dsDNA, one strand shown. The method in brief: as §1
In a further experiment the target is T2, SPIC (Homo sapiens, UniProt Q8N5J4 1-248).
T2 sequence: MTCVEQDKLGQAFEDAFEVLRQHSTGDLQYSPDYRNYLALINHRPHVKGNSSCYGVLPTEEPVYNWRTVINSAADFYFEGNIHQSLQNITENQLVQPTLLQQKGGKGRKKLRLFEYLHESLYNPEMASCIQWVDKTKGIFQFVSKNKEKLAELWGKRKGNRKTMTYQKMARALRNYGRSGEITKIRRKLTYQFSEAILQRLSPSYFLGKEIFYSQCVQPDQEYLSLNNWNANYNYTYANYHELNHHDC
Conditions: protein: recombinant; tags: N-terminal GST; dsDNA, one strand shown. The method in brief: as §1

A further experiment addresses ELF4 (Homo sapiens, UniProt Q99607 1-663). As to conditions: protein: recombinant; tags: N-terminal GST; dsDNA, one strand shown. In outline:
as §1

A further experiment deals with T3, ELK4 (Homo sapiens, UniProt P28324-2 1-405).
T3 sequence: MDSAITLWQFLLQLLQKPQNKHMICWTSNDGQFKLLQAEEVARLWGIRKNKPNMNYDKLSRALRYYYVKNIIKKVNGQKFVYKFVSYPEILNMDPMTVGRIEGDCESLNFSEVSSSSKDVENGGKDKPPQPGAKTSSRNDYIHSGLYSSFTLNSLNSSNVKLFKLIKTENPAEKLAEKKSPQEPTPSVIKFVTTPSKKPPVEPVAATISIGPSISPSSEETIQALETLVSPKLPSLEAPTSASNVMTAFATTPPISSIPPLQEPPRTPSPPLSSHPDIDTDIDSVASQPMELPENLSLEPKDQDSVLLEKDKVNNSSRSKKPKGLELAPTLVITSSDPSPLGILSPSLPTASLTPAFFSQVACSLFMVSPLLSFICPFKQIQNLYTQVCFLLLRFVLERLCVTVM
Conditions: protein: recombinant; tags: N-terminal GST; dsDNA, one strand shown. The method in brief:
as §1

The next experiment addresses T4, ETV2 (Homo sapiens, UniProt O00321 1-342).
T4 sequence: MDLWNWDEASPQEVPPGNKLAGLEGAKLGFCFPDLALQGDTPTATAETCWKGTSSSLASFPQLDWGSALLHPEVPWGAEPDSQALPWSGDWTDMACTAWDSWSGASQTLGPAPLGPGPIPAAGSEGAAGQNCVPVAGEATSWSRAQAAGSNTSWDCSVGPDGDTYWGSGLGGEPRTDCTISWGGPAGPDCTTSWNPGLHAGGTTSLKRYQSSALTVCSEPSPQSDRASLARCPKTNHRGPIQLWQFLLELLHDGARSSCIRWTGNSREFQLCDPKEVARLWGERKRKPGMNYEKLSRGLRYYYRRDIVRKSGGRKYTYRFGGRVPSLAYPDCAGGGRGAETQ
As to conditions: protein: recombinant; tags: N-terminal GST; dsDNA, one strand shown. The method in brief:
as §1

The next experiment concerns the target T5, ELF3 (Homo sapiens, UniProt P78545 1-371).
T5 sequence: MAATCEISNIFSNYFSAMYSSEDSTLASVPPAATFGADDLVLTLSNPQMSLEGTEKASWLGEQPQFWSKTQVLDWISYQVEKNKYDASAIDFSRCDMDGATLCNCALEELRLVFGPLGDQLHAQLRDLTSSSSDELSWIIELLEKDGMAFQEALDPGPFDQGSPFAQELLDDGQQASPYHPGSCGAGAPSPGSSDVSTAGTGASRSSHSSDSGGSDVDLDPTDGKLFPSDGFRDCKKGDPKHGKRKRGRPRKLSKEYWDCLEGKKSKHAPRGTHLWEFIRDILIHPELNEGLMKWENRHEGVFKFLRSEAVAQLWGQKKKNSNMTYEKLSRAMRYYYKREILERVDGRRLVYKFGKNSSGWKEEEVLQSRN
As to conditions: protein: recombinant; tags: N-terminal GST; dsDNA, one strand shown. In outline: as §1

Another experiment has as its target CRX (Homo sapiens, UniProt O43186 1-299). Conditions: protein: recombinant; tags: N-terminal GST; dsDNA, one strand shown. In outline:
as §1

In a further experiment the target is ETV1 (Homo sapiens, UniProt P50549 1-477). As to conditions: protein: recombinant; tags: N-terminal GST; dsDNA, one strand shown. In outline: as §1
For the next experiment, the target named is T6, ERF (Homo sapiens, UniProt P50548 1-548).
T6 sequence: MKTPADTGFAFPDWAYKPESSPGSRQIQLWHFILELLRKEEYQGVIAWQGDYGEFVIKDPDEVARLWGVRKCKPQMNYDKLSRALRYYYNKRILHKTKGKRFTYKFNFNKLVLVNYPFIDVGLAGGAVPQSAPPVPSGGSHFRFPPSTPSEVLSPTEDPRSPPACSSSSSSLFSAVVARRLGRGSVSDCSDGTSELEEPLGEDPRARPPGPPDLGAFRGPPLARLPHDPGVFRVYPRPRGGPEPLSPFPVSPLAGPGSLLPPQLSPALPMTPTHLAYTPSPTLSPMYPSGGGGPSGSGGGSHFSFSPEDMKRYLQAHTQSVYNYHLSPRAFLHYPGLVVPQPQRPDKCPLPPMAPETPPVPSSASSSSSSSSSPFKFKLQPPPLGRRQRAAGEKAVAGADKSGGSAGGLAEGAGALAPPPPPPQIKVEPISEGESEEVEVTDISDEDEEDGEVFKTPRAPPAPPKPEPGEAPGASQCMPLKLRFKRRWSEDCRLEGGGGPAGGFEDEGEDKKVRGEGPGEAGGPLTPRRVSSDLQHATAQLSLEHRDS
As to conditions: protein: recombinant; tags: N-terminal GST; dsDNA, one strand shown. The method in brief:
as §1

The next experiment addresses T7, ETV3L (Homo sapiens, UniProt Q6ZN32 1-361).
T7 sequence: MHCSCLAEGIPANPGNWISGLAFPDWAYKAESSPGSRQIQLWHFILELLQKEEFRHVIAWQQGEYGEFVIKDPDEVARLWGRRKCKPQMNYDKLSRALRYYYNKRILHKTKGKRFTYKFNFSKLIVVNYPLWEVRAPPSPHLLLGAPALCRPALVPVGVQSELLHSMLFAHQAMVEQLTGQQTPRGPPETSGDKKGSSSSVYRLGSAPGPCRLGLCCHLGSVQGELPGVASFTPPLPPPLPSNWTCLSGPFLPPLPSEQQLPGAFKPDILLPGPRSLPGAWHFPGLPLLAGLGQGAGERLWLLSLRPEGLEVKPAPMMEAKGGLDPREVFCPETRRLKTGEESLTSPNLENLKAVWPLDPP
Conditions: protein: recombinant; tags: N-terminal GST; dsDNA, one strand shown. In outline:
as §1

Another experiment deals with T8, ETS2 (Homo sapiens, UniProt P15036 1-469).
T8 sequence: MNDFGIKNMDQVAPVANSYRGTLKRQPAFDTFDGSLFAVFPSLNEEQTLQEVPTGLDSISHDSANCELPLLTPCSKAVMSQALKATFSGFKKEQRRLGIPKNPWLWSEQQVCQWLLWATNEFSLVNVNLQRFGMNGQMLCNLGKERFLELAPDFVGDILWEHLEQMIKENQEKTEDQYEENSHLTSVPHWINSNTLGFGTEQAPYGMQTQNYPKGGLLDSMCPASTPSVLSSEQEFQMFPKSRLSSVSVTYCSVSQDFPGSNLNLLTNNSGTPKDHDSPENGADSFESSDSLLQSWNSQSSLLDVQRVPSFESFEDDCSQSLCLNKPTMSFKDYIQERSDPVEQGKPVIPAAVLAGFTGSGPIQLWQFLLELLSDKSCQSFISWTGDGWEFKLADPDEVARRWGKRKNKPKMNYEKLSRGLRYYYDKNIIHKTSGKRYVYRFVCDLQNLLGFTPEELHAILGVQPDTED
Conditions: protein: recombinant; tags: N-terminal GST; dsDNA, one strand shown. In outline:
as §1

The target in the next experiment is T9, SPDEF (Homo sapiens, UniProt O95238 1-335).
T9 sequence: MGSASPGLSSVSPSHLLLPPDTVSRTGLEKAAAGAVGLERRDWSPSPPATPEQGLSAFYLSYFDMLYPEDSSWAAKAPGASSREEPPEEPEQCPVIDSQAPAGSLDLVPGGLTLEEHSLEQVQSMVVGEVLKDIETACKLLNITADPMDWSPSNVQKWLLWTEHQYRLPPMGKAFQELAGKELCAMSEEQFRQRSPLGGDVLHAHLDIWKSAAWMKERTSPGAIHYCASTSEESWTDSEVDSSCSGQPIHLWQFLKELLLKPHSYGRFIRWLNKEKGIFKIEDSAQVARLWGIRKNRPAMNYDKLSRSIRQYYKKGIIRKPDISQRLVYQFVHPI
As to conditions: protein: recombinant; tags: N-terminal GST; dsDNA, one strand shown. The method in brief: as §1

The target in the next experiment is T10, ETV7 (Homo sapiens, UniProt Q9Y603 1-341).
T10 sequence: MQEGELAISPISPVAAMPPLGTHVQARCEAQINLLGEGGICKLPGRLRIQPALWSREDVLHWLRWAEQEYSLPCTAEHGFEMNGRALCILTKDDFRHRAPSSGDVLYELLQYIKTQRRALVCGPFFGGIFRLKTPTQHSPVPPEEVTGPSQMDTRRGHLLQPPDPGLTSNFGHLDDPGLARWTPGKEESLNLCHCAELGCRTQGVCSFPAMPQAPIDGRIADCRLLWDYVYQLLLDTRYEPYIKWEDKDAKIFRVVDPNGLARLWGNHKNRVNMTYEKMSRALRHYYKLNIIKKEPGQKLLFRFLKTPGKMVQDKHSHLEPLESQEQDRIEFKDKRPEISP
Conditions: protein: recombinant; tags: N-terminal GST; dsDNA, one strand shown. In outline: as §1

In another experiment the target is T11, ELF5 (Homo sapiens, UniProt Q9UKW6-2 1-255).
T11 sequence: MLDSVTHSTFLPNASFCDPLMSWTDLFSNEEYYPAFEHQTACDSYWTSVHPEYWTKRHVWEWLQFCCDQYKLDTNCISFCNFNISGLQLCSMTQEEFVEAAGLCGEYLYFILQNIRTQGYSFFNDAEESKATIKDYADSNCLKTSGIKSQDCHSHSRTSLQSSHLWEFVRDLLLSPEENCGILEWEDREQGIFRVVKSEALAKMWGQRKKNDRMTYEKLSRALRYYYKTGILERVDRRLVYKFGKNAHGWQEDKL
As to conditions: protein: recombinant; tags: N-terminal GST; dsDNA, one strand shown. The method in brief:
as §1

The next experiment addresses T12, ETV3 (Homo sapiens, UniProt P41162-2 1-143).
T12 sequence: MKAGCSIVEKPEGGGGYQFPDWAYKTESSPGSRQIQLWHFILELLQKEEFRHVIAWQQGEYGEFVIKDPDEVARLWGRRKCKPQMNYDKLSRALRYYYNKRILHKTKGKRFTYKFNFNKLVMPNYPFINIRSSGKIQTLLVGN
Conditions: protein: recombinant; tags: N-terminal GST; dsDNA, one strand shown. The method in brief:
as §1

A further experiment deals with ETV6 (Homo sapiens, UniProt P41212 1-452). Conditions: protein: recombinant; tags: N-terminal GST; dsDNA, one strand shown. In outline: as §1
Chain of ETV6 (P41212 whole entry): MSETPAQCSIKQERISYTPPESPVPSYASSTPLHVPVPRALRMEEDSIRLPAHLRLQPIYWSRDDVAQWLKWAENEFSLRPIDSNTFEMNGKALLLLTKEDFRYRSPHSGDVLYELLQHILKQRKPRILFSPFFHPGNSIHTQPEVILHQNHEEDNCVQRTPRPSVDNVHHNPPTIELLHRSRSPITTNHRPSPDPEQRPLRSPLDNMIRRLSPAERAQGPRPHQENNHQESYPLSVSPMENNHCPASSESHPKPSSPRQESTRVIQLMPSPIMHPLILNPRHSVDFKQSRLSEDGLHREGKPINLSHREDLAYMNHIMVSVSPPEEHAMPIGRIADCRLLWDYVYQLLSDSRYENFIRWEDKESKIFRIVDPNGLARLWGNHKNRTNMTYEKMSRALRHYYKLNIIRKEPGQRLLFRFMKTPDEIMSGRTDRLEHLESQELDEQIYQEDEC

Chain of CRX (O43186 whole entry): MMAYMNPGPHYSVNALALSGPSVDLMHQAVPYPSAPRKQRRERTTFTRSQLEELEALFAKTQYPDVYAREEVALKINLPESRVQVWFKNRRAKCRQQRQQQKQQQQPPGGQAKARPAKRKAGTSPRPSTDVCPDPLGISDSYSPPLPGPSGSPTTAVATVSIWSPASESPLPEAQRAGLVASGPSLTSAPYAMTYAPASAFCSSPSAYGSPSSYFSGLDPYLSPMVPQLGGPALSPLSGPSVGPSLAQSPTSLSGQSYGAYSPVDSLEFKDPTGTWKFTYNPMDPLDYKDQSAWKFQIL
Chain of ELF4 (Q99607 whole entry): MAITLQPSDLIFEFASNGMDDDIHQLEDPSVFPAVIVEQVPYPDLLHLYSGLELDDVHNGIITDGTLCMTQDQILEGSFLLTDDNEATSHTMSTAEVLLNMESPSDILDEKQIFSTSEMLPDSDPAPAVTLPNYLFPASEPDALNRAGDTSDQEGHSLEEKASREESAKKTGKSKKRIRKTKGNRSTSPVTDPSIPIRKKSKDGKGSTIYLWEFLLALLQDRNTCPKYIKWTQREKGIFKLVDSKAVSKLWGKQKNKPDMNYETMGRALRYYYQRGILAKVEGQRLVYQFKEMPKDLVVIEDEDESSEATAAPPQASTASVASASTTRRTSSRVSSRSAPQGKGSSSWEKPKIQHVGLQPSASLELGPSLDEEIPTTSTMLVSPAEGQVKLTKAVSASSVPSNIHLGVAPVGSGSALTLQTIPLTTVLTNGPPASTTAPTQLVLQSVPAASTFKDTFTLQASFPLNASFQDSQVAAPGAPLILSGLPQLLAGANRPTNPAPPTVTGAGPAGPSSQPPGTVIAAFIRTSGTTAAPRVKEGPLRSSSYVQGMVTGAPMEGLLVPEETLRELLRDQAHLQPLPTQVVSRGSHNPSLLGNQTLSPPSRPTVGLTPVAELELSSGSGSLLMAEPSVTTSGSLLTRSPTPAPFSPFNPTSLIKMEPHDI
Chain of ETV1 (P50549 whole entry): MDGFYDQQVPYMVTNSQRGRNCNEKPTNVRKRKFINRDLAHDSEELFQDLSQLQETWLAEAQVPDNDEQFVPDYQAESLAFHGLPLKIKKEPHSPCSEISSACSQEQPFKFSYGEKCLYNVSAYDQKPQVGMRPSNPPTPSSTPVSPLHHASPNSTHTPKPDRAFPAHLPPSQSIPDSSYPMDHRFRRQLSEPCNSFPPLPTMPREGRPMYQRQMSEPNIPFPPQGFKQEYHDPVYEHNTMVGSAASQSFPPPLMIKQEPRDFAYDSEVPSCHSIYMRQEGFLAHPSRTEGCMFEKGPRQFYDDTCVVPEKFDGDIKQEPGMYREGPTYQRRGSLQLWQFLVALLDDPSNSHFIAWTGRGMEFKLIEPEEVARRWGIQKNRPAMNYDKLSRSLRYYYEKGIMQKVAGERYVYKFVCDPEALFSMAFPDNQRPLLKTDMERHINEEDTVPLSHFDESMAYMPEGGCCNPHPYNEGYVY
Chain of ETV5 (P41161 whole entry): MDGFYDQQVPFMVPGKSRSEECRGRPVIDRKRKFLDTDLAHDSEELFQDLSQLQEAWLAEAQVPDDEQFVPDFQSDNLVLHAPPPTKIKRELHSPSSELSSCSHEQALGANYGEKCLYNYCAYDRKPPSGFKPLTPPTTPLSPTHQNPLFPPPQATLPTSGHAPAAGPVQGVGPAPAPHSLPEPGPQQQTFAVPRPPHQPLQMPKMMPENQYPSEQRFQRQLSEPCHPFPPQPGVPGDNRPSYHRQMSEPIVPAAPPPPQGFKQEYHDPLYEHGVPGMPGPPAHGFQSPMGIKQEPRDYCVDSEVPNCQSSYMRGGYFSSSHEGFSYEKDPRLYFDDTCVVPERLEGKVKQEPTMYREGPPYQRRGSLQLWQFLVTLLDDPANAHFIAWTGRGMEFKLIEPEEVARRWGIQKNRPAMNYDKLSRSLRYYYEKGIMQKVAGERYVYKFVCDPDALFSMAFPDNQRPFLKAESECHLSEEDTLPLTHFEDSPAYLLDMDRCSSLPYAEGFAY
Chain of HSF1 (Q00613 whole entry): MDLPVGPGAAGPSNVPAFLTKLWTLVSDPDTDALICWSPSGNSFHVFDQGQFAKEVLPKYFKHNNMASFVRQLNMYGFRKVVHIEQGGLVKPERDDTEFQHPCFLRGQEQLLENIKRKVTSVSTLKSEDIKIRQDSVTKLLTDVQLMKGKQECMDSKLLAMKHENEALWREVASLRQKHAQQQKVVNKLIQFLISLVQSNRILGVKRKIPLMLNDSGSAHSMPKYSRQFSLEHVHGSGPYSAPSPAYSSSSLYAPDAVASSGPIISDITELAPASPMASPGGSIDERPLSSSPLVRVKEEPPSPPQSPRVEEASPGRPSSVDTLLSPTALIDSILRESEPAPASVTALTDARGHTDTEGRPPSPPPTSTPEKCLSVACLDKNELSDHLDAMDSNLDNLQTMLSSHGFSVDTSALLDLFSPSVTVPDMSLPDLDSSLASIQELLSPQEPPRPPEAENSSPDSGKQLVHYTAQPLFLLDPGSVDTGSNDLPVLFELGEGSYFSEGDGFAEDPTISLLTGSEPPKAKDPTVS

Consider ATATCG, for which the binding signal with FEV is 1.1 fold enrichment (6-mer frequency, TF over GST control); with ETV5 it was 1.16 fold enrichment (6-mer frequency, TF over GST control); with HSF1 it was 1.14 fold enrichment (6-mer frequency, TF over GST control); in the experiment with SPIC, 1.07 fold enrichment (6-mer frequency, TF over GST control); with ELF4, 1.22 fold enrichment (6-mer frequency, TF over GST control); in the experiment with ELK4, 1.21 fold enrichment (6-mer frequency, TF over GST control). The binding signal in the experiment with ETV2 was 1.18 fold enrichment (6-mer frequency, TF over GST control); in the experiment with ELF3, 1.02 fold enrichment (6-mer frequency, TF over GST control); with CRX, 1.07 fold enrichment (6-mer frequency, TF over GST control); in the experiment with ETV1, 1.22 fold enrichment (6-mer frequency, TF over GST control); in the experiment with ERF, 1.23 fold enrichment (6-mer frequency, TF over GST control); with ETV3L, 1.23 fold enrichment (6-mer frequency, TF over GST control). Further, the binding signal with ETS2 is 1.17 fold enrichment (6-mer frequency, TF over GST control); with SPDEF it was 1.26 fold enrichment (6-mer frequency, TF over GST control); with ETV7 it was 1.16 fold enrichment (6-mer frequency, TF over GST control); in the experiment with ELF5 it was 1.1 fold enrichment (6-mer frequency, TF over GST control); with ETV3, 1.14 fold enrichment (6-mer frequency, TF over GST control); with ETV6 it was 1.09 fold enrichment (6-mer frequency, TF over GST control).
